# Records with an inconclusive call do not appear. Active and inactive are the calls of the source. The call rests on the fitted dose curve; in most records, active means well fitted activation curve with a large enough effect in the repeat runs; inconclusive means weak or mixed curves; inactive means flat fitted curve, though single readings scatter.
# Assay: A CellTox Green Cytotoxicity Assay to monitor cytotoxicity in HepG2 cells - 32 hour (AID 1224883); further: nearly all actives have a fitted effect of over 50% in size
# Conditions: CellTox Green fluorescence; series mostly up to 76.8 µM; cytotoxicity increase: at the top concentration
# Excerpt: National Center for Advancing Translational Sciences [NCATS]
# NIH Chemical Genomics Center [NCGC]
# U.S. Environmental Protection Agency [EPA]
# National Institutes of Environmental Health Sciences [NIEHS]
# National Toxicology Program [NTP]
# Cell-based models are critical for drug discovery. Determining the natural cytotoxic effects resulting from test compounds is an essential research activity. A CellTox Green Cytotoxicity Assay to monitor cytotoxicity in real time of continues cell culture during 40 hours of the compound treatment was used to screen Tox21 10K library compounds in HepG2 cells. CellTox Green Cytotoxicity Assay is a nonlytic, homogeneous, biofluorescent method to measure cytotoxicity in cell culture after experimental manipulation. The assay system uses a proprietary asymmetric cyanine dye that is excluded from viable cells but preferentially stains the dead cell's DNA. […] Viable cells produce no appreciable increases in fluorescence. Therefore, the fluorescence signal produced by the binding interaction with dead cell DNA is proportional to cytotoxicity.
# The mixture of HepG2 cell suspension and reagents were dispensed at 600cells/6 ul/well in 1536-well tissue culture treated black solid bottom plates using a Multidrop dispenser. After the assay plates were incubated at a 37 C/5% CO2 incubator for 5 hours, 23 nL of compounds dissolved in DMSO, positive and negative controls was transferred to the assay plate by a pintool work station. The plates were incubated at 37 C for 40 hours. The fluorescence intensity were measured at 0h, 8h, 16h, 24h, 32h and 40h time points using ViewLux plate reader during compound treatment.
# On the % scale 0 is the no-effect control and ±100 the full control effect.
row,SMILES,cytotoxicity increase
1,Cc1ccc([N+](=O)[O-])cc1Cl,-4.74% (inactive)
2,CCC(=O)O[C@]1(C(=O)SCF)[C@H](C)C[C@H]2[C@@H]3C[C@H](F)C4=CC(=O)C=C[C@]4(C)[C@@]3(F)[C@@H](O)C[C@@]21C,1.2% [at 35.3 µM] (inactive)
3,CCCCNc1ccc(C(=O)OCCN(CC)CC)cc1,3.55% [at 35.3 µM] (inactive)
4,OCc1c2ccccc2cc2ccccc12,-0.747% (inactive)
5,CCN1CC(CCN2CCOCC2)C(c2ccccc2)(c2ccccc2)C1=O (stereo not given),0.476% [at 35.3 µM] (inactive)
6,FC(F)(F)C(F)(F)C(F)(F)C(F)(F)C(F)(F)C(F)(F)C(F)(F)C(F)(F)Br,2.34% [at 35.3 µM] (inactive)
7,CC1(C)S[C@@H]2[C@H](NC(=O)C(C(=O)O)c3ccccc3)C(=O)N2[C@H]1C(=O)O (stereo not given in full),3.24% [at 35.3 µM] (inactive)
8,CCOC(=O)CS,-13.9% (inactive)
9,CCCNC(C)C(=O)Nc1c(C)csc1C(=O)OC (stereo not given),-13.8% [at 35.3 µM] (inactive)
10,O=C1CCN(c2ccccc2)N1,1.72% (inactive)
11,CN1CCC[C@@H]1Cc1c[nH]c2ccc(CCS(=O)(=O)c3ccccc3)cc12,-9.91% [at 35.3 µM] (inactive)
12,OCCN1CCN(CCO)CC1,4.25% (inactive)
13,COC(=O)c1ccc2cc(C(=O)OC)ccc2c1,-17.5% [at 15.8 µM] (inactive)
14,O=C1C=CC(=O)O1,-11.1% (inactive)
15,CCN(O)CC,2.99% (inactive)
16,CN1CCN(c2c(F)cc3c(=O)c(C(=O)O)cn(CCF)c3c2F)CC1,-0.281% [at 35.3 µM] (inactive)
17,O=S(=O)(O)C(F)(F)F,3% (inactive)
18,CN1C(=O)CC(c2ccccc2)C1=O (stereo not given),-23.5% [at 35.3 µM] (inactive)
19,CC1(C)C(=O)N(Cl)C(=O)N1Br,-0.42% (inactive)
20,O=C(C(Cl)Cl)N1CCOC12CCCCC2,-15.3% (inactive)

row,SMILES,cytotoxicity increase
1,CC(C)C[C@H](NC(=O)OCC1c2ccccc2-c2ccccc21)C(=O)O,-2.33% (inactive)
2,CCCN(CCC)C(=O)C(CCC(=O)O)NC(=O)c1ccccc1 (stereo not given),-3.63% [at 35.3 µM] (inactive)
3,O=C(O)[C@@H]1CSCN1,-11% [at 35.3 µM] (inactive)
4,CCOc1ccc2nc(N)sc2c1,0.0744% (inactive)
5,CCCOc1ccc2c(c1)CC[C@@H]1[C@@H]2CC[C@]2(C)C(OC)CC[C@@H]12 (stereo not given in full),-6.79% [at 35.3 µM] (inactive)
6,CC(=O)OC1C2(C)CCC(C2)C1(C)C (stereo not given),-15.4% (inactive)
7,NC/C=C/C(=O)O,-9.04% [at 35.3 µM] (inactive)
8,Oc1ccccc1F,0.506% (inactive)
9,CC1=C(O)C(=O)OC1C (stereo not given),-12.4% (inactive)
10,Cc1c(-c2ccccc2)oc2c(C(=O)OCCN3CCCCC3)cccc2c1=O,10.4% [at 35.3 µM] (inactive)
11,CCOc1ccc(NC(N)=O)cc1,-4.76% (inactive)
12,O=C1Nc2ccc([N+](=O)[O-])cc2C1=O,-1.99% (inactive)
13,CC1(C)O[C@@H]2C[C@H]3[C@@H]4CCC5=CC(=O)CC[C@]5(C)[C@@]4(F)[C@@H](O)C[C@]3(C)[C@]2(C(=O)CCl)O1,-9.72% [at 35.3 µM] (inactive)
14,CCCc1c2oc(C(=O)O)cc(=O)c2cc2c(=O)cc(C(=O)O)n(CC)c12,2.89% [at 35.3 µM] (inactive)
15,CC(C)CCCCCCc1ccc(OCCOCCO)cc1,-8.22% (inactive)
16,CC(=O)OC(C)OC(C)=O,5.96% (inactive)
17,COc1ccc(S(=O)(=O)Nc2nnc(CC(C)C)s2)cc1,-11.5% [at 35.3 µM] (inactive)
18,CC(C)NC[C@@H](O)COc1cccc2ccccc12,8.13% [at 35.3 µM] (inactive)
19,C[C@@H](N)C(=O)O,6.65% [at 35.3 µM] (inactive)
20,O=C(Cl)c1cccc([N+](=O)[O-])c1,-2.45% (inactive)

# From PubChem BioAssay (Tox21)
